Experimental data reported in publication PMC7862700, “An all-to-all approach to the identification of sequence-specific readers for epigenetic DNA modifications on cytosine”.

What was measured:
Assay in all cases: DAPPL (digital affinity profiling via proximity ligation, sequencing); 10 mM Tris-HCl pH 7.5, 50 mM NaCl, 1 mM DTT, 4% glycerol, room temperature, 30 min; GST-TFs on glutathione beads, 16-mer random dsDNA library, 0.1% formaldehyde crosslink after washing; high values mean tight binding
[1] = biological target: T1, FEV (Homo sapiens, UniProt Q99581 1-238); conditions: protein: recombinant; tags: N-terminal GST; dsDNA, one strand shown
T1 sequence: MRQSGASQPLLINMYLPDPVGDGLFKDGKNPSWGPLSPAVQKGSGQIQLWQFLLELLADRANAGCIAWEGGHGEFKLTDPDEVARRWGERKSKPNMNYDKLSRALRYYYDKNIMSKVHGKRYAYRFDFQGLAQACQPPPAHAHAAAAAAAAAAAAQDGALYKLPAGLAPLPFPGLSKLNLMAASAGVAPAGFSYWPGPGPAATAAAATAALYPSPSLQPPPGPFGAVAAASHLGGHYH
Outline: (§1)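 Binding signal is defined as a hexamer's read frequency for one factor over its frequency for the tag-only sample. To obtain reads, GST-fused human transcription factors were expressed in yeast, captured on glutathione beads, barcoded with DNA and pooled with that sample. Pools met 200 nmole of a 16-mer random double-stranded DNA library in Tris/NaCl/DTT/glycerol buffer for 30 min at room temperature before washing, 0.1% formaldehyde crosslinking, proximity ligation (BsaI/T4 ligase, 1 h, 37 °C), PCR and Illumina NextSeq500 sequencing.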

[2] = biological target: ETV5 (Homo sapiens, UniProt P41161 1-510); conditions: protein: recombinant; tags: N-terminal GST; dsDNA, one strand shown
Sequence of ETV5 (P41161 whole entry): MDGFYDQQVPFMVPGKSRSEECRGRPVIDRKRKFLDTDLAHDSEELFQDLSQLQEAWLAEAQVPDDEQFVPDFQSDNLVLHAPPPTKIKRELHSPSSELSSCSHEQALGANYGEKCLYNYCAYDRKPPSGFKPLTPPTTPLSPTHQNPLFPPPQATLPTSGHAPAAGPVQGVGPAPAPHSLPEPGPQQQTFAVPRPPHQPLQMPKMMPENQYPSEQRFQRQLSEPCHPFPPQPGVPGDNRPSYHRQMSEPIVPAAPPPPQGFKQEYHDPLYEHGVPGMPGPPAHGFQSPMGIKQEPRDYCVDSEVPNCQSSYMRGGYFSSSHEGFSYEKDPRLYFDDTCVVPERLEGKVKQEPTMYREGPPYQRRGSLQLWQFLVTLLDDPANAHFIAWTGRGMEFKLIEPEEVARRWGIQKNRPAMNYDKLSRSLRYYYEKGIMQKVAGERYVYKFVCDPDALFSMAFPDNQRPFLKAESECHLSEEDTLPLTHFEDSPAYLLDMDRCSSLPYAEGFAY
Outline: as §1

[3] = biological target: HSF1 (Homo sapiens, UniProt Q00613 1-529); conditions: protein: recombinant; tags: N-terminal GST; chain copies: 3; dsDNA, one strand shown
Sequence of HSF1 (Q00613 whole entry): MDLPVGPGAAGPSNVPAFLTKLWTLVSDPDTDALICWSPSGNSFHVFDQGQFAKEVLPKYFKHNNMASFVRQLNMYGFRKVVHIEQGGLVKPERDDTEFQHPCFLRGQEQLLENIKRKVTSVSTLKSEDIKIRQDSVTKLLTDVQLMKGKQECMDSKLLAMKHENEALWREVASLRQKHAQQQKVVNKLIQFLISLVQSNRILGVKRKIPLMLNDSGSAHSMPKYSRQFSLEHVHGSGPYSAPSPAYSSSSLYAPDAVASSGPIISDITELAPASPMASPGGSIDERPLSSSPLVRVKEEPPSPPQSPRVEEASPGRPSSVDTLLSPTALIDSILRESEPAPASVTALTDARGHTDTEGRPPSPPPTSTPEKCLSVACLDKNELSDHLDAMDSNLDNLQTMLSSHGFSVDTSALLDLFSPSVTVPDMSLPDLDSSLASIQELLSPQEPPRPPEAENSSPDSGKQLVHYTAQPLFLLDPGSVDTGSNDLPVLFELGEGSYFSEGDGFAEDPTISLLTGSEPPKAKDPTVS
Outline: as §1

[4] = biological target: T2, SPIC (Homo sapiens, UniProt Q8N5J4 1-248); conditions: protein: recombinant; tags: N-terminal GST; dsDNA, one strand shown
T2 sequence: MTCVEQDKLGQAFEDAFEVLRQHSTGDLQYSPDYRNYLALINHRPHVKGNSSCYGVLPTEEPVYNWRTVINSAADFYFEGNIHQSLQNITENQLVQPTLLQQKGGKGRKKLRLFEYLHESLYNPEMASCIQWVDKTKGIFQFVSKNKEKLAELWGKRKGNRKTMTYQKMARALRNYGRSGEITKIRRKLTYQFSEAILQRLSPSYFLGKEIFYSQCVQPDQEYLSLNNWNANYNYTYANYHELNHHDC
Outline: as §1

[5] = biological target: ELF4 (Homo sapiens, UniProt Q99607 1-663); conditions: protein: recombinant; tags: N-terminal GST; dsDNA, one strand shown
Sequence of ELF4 (Q99607 whole entry): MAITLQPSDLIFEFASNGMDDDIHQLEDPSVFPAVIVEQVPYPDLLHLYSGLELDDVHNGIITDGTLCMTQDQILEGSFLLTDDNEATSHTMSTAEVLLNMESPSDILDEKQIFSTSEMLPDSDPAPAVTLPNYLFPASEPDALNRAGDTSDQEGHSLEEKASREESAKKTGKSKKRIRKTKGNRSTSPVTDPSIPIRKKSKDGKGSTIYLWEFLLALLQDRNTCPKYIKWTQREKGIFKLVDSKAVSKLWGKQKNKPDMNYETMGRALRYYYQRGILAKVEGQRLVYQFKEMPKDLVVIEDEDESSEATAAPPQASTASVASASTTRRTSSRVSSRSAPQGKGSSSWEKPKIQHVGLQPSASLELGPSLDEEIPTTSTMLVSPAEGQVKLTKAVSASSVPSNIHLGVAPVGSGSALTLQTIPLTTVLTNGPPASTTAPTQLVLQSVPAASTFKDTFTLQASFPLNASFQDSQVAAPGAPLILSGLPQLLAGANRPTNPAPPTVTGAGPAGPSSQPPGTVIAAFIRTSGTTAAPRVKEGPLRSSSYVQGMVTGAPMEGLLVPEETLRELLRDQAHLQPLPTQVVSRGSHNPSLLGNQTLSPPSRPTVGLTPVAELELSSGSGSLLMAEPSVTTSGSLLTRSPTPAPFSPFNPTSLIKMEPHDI
Outline: as §1

[6] = biological target: T3, ELK4 (Homo sapiens, UniProt P28324-2 1-405); conditions: protein: recombinant; tags: N-terminal GST; dsDNA, one strand shown
T3 sequence: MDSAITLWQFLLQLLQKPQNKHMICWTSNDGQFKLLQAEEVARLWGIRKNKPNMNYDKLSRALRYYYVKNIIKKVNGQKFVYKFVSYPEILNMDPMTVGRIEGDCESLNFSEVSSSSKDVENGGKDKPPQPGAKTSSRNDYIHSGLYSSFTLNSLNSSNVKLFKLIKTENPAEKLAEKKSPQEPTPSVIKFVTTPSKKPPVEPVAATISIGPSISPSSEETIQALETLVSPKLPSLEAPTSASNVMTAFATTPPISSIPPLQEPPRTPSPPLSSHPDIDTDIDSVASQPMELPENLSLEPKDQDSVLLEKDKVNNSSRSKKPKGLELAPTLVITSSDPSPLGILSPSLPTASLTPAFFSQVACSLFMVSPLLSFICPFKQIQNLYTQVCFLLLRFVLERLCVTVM
Outline: as §1

[7] = biological target: T4, ETV2 (Homo sapiens, UniProt O00321 1-342); conditions: protein: recombinant; tags: N-terminal GST; dsDNA, one strand shown
T4 sequence: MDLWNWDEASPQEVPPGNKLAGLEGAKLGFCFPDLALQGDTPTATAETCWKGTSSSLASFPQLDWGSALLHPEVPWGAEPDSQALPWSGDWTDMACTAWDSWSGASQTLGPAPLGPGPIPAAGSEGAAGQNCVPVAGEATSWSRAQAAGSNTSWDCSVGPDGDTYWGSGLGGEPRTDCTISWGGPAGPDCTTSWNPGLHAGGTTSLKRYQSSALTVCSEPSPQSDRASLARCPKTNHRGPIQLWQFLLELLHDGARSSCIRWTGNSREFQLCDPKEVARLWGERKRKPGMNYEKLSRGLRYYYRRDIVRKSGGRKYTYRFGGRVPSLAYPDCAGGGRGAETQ
Outline: as §1

[8] = biological target: T5, ELF3 (Homo sapiens, UniProt P78545 1-371); conditions: protein: recombinant; tags: N-terminal GST; dsDNA, one strand shown
T5 sequence: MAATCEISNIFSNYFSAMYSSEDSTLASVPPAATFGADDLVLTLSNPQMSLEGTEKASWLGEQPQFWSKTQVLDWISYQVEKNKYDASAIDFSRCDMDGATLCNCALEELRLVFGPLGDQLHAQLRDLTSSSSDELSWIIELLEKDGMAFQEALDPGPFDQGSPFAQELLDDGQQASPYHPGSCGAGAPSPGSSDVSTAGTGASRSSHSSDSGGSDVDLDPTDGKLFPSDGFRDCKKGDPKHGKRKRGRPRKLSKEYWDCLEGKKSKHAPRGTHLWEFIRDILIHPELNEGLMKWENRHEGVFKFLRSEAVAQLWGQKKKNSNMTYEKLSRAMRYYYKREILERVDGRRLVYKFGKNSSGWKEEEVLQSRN
Outline: as §1

[9] = biological target: CRX (Homo sapiens, UniProt O43186 1-299); conditions: protein: recombinant; tags: N-terminal GST; dsDNA, one strand shown
Sequence of CRX (O43186 whole entry): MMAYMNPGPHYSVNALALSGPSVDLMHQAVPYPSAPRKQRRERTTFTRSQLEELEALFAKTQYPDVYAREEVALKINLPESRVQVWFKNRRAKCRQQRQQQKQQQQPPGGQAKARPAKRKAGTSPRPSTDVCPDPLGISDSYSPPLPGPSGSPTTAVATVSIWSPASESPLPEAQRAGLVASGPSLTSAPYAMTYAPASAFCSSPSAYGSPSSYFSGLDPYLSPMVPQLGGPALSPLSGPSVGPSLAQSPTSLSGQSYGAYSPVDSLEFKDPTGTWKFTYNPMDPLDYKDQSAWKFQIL
Outline: as §1

[10] = biological target: ETV1 (Homo sapiens, UniProt P50549 1-477); conditions: protein: recombinant; tags: N-terminal GST; dsDNA, one strand shown
Sequence of ETV1 (P50549 whole entry): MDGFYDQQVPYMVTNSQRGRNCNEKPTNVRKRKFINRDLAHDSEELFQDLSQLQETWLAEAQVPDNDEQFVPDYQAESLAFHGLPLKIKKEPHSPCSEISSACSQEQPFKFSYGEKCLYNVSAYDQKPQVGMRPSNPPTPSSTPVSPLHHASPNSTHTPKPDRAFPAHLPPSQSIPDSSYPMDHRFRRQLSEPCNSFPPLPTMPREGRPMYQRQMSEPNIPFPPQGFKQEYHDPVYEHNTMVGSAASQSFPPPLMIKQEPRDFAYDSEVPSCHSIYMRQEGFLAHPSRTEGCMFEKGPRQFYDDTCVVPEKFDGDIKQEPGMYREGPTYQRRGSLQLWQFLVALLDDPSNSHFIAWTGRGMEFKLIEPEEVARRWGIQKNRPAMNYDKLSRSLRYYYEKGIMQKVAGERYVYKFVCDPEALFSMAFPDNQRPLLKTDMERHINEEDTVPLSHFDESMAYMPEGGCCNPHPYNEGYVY
Outline: as §1

[11] = biological target: T6, ERF (Homo sapiens, UniProt P50548 1-548); conditions: protein: recombinant; tags: N-terminal GST; dsDNA, one strand shown
T6 sequence: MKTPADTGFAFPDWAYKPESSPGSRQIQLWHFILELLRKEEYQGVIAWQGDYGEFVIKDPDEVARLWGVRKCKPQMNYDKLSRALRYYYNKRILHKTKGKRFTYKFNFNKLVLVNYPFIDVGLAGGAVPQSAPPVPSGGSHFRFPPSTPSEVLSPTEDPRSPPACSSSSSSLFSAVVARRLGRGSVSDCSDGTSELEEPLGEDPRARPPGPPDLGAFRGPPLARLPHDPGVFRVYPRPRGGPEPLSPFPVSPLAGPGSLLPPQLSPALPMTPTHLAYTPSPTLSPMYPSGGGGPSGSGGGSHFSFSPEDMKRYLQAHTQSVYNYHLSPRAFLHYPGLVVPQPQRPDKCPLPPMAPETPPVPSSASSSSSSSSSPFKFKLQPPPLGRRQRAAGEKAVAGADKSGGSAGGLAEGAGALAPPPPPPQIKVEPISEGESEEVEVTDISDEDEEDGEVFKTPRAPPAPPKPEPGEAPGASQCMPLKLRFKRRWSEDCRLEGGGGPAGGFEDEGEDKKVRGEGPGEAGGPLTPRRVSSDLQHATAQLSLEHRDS
Outline: as §1

[12] = biological target: T7, ETV3L (Homo sapiens, UniProt Q6ZN32 1-361); conditions: protein: recombinant; tags: N-terminal GST; dsDNA, one strand shown
T7 sequence: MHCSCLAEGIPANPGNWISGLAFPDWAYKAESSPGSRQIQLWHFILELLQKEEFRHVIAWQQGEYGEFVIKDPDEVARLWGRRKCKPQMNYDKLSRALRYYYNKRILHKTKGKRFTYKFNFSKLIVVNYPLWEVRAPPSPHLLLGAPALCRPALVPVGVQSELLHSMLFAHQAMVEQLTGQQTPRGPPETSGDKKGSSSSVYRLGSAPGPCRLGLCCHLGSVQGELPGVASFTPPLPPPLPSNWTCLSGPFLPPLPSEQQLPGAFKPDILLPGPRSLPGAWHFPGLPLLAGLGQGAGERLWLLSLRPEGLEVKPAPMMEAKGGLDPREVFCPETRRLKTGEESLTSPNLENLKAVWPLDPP
Outline: as §1

[13] = biological target: T8, ETS2 (Homo sapiens, UniProt P15036 1-469); conditions: protein: recombinant; tags: N-terminal GST; dsDNA, one strand shown
T8 sequence: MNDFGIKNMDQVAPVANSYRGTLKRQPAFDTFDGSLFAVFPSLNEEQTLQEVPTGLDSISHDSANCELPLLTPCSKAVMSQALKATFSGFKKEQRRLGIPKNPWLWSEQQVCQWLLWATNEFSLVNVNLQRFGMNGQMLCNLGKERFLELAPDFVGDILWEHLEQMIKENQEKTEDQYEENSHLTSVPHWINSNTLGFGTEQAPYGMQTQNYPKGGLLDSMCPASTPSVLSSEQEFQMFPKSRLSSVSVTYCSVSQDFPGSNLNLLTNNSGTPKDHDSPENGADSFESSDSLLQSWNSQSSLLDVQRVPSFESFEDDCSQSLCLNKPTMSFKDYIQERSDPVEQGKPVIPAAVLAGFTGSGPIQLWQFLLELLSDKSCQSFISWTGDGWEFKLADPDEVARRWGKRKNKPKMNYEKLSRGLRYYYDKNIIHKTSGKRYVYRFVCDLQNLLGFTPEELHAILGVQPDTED
Outline: as §1

[14] = biological target: T9, SPDEF (Homo sapiens, UniProt O95238 1-335); conditions: protein: recombinant; tags: N-terminal GST; dsDNA, one strand shown
T9 sequence: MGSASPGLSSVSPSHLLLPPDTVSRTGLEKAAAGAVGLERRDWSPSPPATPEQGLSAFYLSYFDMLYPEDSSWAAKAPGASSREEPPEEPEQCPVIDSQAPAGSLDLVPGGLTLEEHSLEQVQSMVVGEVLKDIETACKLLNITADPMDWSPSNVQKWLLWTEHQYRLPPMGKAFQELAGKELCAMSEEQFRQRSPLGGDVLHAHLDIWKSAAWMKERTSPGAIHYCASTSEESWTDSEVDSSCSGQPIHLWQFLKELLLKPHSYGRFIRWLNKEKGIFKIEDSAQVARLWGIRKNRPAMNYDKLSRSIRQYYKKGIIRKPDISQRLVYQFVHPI
Outline: as §1

[15] = biological target: T10, ETV7 (Homo sapiens, UniProt Q9Y603 1-341); conditions: protein: recombinant; tags: N-terminal GST; dsDNA, one strand shown
T10 sequence: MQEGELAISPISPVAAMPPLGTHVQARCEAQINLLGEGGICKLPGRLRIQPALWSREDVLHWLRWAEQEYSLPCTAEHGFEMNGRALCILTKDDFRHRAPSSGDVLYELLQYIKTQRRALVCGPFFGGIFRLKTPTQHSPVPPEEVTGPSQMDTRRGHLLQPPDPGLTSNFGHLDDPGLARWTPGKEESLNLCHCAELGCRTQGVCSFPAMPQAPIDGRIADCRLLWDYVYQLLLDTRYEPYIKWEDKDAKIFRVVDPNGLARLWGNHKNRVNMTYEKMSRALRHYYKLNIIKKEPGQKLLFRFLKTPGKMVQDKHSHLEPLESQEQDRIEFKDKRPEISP
Outline: as §1

[16] = biological target: T11, ELF5 (Homo sapiens, UniProt Q9UKW6-2 1-255); conditions: protein: recombinant; tags: N-terminal GST; dsDNA, one strand shown
T11 sequence: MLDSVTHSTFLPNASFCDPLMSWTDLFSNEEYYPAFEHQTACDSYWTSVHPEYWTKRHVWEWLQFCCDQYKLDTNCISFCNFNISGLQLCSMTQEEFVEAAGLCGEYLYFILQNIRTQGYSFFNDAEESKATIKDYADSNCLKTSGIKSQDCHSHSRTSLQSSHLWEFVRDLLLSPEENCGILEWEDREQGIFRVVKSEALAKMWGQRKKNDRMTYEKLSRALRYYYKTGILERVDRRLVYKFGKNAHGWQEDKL
Outline: as §1

[17] = biological target: T12, ETV3 (Homo sapiens, UniProt P41162-2 1-143); conditions: protein: recombinant; tags: N-terminal GST; dsDNA, one strand shown
T12 sequence: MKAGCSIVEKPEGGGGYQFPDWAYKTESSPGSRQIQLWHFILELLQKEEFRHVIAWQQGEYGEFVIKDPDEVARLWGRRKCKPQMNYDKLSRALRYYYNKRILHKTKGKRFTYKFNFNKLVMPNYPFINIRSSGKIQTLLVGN
Outline: as §1

[18] = biological target: ETV6 (Homo sapiens, UniProt P41212 1-452); conditions: protein: recombinant; tags: N-terminal GST; dsDNA, one strand shown
Sequence of ETV6 (P41212 whole entry): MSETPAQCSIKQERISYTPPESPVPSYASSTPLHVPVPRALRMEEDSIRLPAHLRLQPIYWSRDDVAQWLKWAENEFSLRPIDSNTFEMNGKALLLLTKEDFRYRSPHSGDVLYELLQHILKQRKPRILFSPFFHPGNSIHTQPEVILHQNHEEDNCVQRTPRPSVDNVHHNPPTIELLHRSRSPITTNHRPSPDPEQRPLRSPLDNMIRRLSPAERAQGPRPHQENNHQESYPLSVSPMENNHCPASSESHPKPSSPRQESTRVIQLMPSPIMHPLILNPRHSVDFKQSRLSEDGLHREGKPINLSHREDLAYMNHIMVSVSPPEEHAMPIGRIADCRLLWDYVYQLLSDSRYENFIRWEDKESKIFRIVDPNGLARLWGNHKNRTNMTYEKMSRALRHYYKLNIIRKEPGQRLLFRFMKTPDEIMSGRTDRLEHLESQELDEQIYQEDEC
Outline: as §1

**Q.** Which binding signal [1] does the source give for TACGAT here?
**A.** The binding signal was 1.13 fold enrichment (6-mer frequency, TF over GST control).

**Q.** And the binding signal [2]?
**A.** The binding signal was 1.12 fold enrichment (6-mer frequency, TF over GST control).

**Q.** And the binding signal [3]?
**A.** Its binding signal is 1.13 fold enrichment (6-mer frequency, TF over GST control).

**Q.** And the binding signal [4]?
**A.** The binding signal was 1.05 fold enrichment (6-mer frequency, TF over GST control).

**Q.** And the binding signal [5]?
**A.** The binding signal was 1.11 fold enrichment (6-mer frequency, TF over GST control).

**Q.** What about the binding signal [6] of the same sequence?
**A.** The binding signal was 1.14 fold enrichment (6-mer frequency, TF over GST control).

**Q.** What about the binding signal [7] of the same sequence?
**A.** The binding signal was 1.12 fold enrichment (6-mer frequency, TF over GST control).

**Q.** What about the binding signal [8] of the same sequence?
**A.** The binding signal was 1.11 fold enrichment (6-mer frequency, TF over GST control).

**Q.** And the binding signal [9]?
**A.** Its binding signal is 1.37 fold enrichment (6-mer frequency, TF over GST control).

**Q.** And the binding signal [10]?
**A.** The binding signal was 1.07 fold enrichment (6-mer frequency, TF over GST control).

**Q.** What about the binding signal [11] of the same sequence?
**A.** The binding signal was 1.07 fold enrichment (6-mer frequency, TF over GST control).

**Q.** And the binding signal [12]?
**A.** Its binding signal is 1.13 fold enrichment (6-mer frequency, TF over GST control).

**Q.** And the binding signal [13]?
**A.** The binding signal was 1.15 fold enrichment (6-mer frequency, TF over GST control).

**Q.** And the binding signal [14]?
**A.** The binding signal was 1.11 fold enrichment (6-mer frequency, TF over GST control).

**Q.** And the binding signal [15]?
**A.** Its binding signal is 1.07 fold enrichment (6-mer frequency, TF over GST control).

**Q.** What about the binding signal [16] of the same sequence?
**A.** The binding signal was 1.03 fold enrichment (6-mer frequency, TF over GST control).

**Q.** And the binding signal [17]?
**A.** Its binding signal is 1 fold enrichment (6-mer frequency, TF over GST control).

**Q.** And the binding signal [18]?
**A.** The binding signal was 1.03 fold enrichment (6-mer frequency, TF over GST control).
